From PubChem BioAssay AID743100 (Vanderbilt Specialized Chemistry Center, 2013)
Unmarked numbers belong to inactive results. Activity calls are given as the source filed them.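 The calls were made as follows: active = calcium response above 60% of the acetylcholine maximum at human M5, as a positive modulator; inactive = the rest.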

Molecular target: Muscarinic acetylcholine receptor M5 (Homo sapiens) (UniProt P08912)
Assay: M5 muscarinic receptor positive allosteric modulators, cell-based, single concentration, CHO-K1 hM5, calcium flux (AID 743100)
Conditions: CHO-K1 hM5, Fluo-4 calcium flux, ACh EC20, active compounds read high; at 10 µM unless noted

Chain of Muscarinic acetylcholine receptor M5 (Homo sapiens) (P08912 whole entry, looked up): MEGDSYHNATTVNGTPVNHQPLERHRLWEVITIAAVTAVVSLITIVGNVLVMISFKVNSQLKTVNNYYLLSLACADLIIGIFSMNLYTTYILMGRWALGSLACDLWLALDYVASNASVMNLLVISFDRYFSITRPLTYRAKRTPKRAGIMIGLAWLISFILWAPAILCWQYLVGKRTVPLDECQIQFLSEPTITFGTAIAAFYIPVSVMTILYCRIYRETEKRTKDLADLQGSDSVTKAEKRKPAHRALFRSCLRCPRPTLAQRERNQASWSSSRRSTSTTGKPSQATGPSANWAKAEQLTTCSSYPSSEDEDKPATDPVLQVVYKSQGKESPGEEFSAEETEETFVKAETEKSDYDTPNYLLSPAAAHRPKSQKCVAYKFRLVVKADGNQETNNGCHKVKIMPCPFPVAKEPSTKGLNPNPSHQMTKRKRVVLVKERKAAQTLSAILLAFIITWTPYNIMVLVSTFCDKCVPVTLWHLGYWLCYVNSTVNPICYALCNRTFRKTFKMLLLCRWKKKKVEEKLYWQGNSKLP

| Compound | % ACh max response |
| --- | --- |
| CCN(C(=O)C1CCN(S(=O)(=O)c2ccc3c(c2)CCC3)CC1)[C@H](C)c1ccccc1 | 91.5% (active) |
| CCN(Cc1ccccc1)C(=O)C1CCN(S(=O)(=O)c2ccc3c(cnn3C)c2)CC1 | 63.3% (active) |
| CCN(Cc1ccccc1)C(=O)C1CCN(C(=O)c2ccc(OC)cc2)CC1 | 25.5% [at 30 µM] |
| CC(=O)N(Cc1ccccc1)CC1CCN(S(=O)(=O)c2ccc3occc3c2)CC1 | 8.25% |
| CCN(Cc1ccccc1C)C(=O)C1CCN(S(=O)(=O)c2ccc3cn[nH]c3c2)CC1 | 85.1% (active) |
| COc1ccc(S(=O)(=O)N2CCC(CN(Cc3ccccc3)C(C)=O)CC2)cc1 | 11.8% |
| CCN(Cc1ccccc1)C(=O)C1CCN(S(=O)(=O)c2c(C)noc2C)CC1 | 25.9% [at 30 µM] |
| CCN(Cc1ccc(F)cc1)C(=O)C1CCN(S(=O)(=O)c2ccc3cn[nH]c3c2)CC1 | 52.1% |
| CCN(C(=O)C1CCN(S(=O)(=O)c2ccc3occc3c2)CC1)[C@H](C)c1ccccc1C(F)(F)F | 34.4% |
| CCN(Cc1ccc(C#N)cc1)C(=O)C1CCN(S(=O)(=O)c2ccc3cn[nH]c3c2)CC1 | 8.37% |
| CCN(Cc1ccccc1)C(=O)C1CCN(S(=O)(=O)c2cc(C)ccc2C)CC1 | 24.5% [at 30 µM] |
| CCN(Cc1ccccc1)C(=O)C1CCN(S(=O)(=O)C(C)C)CC1 | 20.8% [at 30 µM] |
| CCN(C(=O)C1CCN(S(=O)(=O)c2cc(F)c(F)c(F)c2)CC1)[C@H](C)c1ccccc1 | 71.9% (active) |
| CCN(Cc1ccccc1C(F)(F)F)C(=O)C1(F)CCN(S(=O)(=O)c2ccc(-n3cccn3)cc2)CC1 | 51.8% |
| CCN(Cc1ccccc1)C(=O)C1CCN(S(=O)(=O)c2ccc(C(C)(C)C)cc2)CC1 | 59.3% [at 30 µM] |
| CCN(Cc1ccccc1)C(=O)C1CCN(S(=O)(=O)Cc2ccc(Br)cc2)CC1 | 26.2% [at 30 µM] |

| Compound | % ACh max response |
| --- | --- |
| CCOC(=O)C1(Cc2ccccc2)CCN(S(=O)(=O)c2ccc3occc3c2)CC1 | 18.7% |
| CCN(Cc1ccccc1C(F)(F)F)C(=O)C1CCN(S(=O)(=O)c2ccc(-n3cccn3)cc2)CC1 | 81.9% (active) |
| CCc1ccc(S(=O)(=O)N2CCC(C(=O)N(CC)Cc3ccccc3)CC2)cc1 | 64.3% [at 30 µM] (active) |
| CCN(Cc1ccccc1C(F)(F)F)C(=O)C1CCN(S(=O)(=O)c2ccc3[nH]ncc3c2)CC1 | 90.2% (active) |
| CCN(Cc1ccccc1)C(=O)C1CCN(S(=O)(=O)c2ccccc2Cl)CC1 | 33.6% [at 30 µM] |
| CC(=O)N(Cc1ccccc1)CC1CCN(S(=O)(=O)c2ccc(OC(F)(F)F)cc2)CC1 | 6.72% |
| CCN(Cc1ccccc1)C(=O)C1CCN(S(=O)(=O)c2ccccc2OC(F)(F)F)CC1 | 17.5% [at 30 µM] |
| COc1ccc(S(=O)(=O)N2CCC(C(=O)N3CCCC3c3ccccc3)CC2)cc1 (configuration not stated) | 25.6% [at 30 µM] |
| CCN(Cc1ccccc1)C(=O)C1CCN(S(=O)(=O)c2cccc3nsnc23)CC1 | 40.8% [at 30 µM] |
| CCN(C(=O)C1CCN(S(=O)(=O)N(C)C)CC1)[C@H](C)c1ccccc1 | 29.1% |
| COc1cccc(S(=O)(=O)N2CCC(CN(Cc3ccccc3)C(C)=O)CC2)c1 | 12.7% |
| CCN(CC1CCN(S(=O)(=O)c2ccc3occc3c2)CC1)C(=O)c1ccccc1 | 10.9% |
| CCN([C@H](C)c1ccccc1)S(=O)(=O)C1CCN(S(=O)(=O)c2ccc3cn[nH]c3c2)CC1 | 19.4% |
| CCN(Cc1ccccc1)C(=O)C1CCN(S(=O)(=O)c2cccc(F)c2)CC1 | 63.2% [at 30 µM] (active) |
| CCN(Cc1ccccc1)C(=O)C1CCN(S(=O)(=O)c2ccc(OC(F)F)cc2)CC1 | 66.1% [at 30 µM] (active) |
| CCN([C@H](C)c1ccccc1)S(=O)(=O)C1CCN(S(=O)(=O)c2ccc3[nH]ncc3c2)CC1 | 18.7% |
